Test results taken from PubChem BioAssay AID1159580 (chemical genetic matrix, 2015).
Among all 5,500 compounds or so, about 2,000 (36%) were called active. Another 18% or so got no clear call; they are omitted. No stated cut-off is given here; in the data, active means normalized growth mostly below about 0.91 (no sharp cut-off); inconclusive means no clear call, values can overlap the other calls; inactive means mostly above about 0.92. The list shows a part of the results.

Test: chemical genetic growth profiling, strain panel (AID 1159580);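 further: tested at 20 µM; growth read once vehicle control cultures reached saturation at 30 °C; 1 = growth at the plate median or of vehicle wells; lower values mean less growth of the strain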
Details: growth OD

Measured: normalized growth

Clc1ccc(COC(Cn2ccnc2)c2ccc(Cl)cc2Cl)c(Cl)c1 (configuration not stated)
active: S. cerevisiae deletion strains, locus YJR075W, strain HOC1, active compounds read low 0.0654 | S. cerevisiae deletion strains, locus YKL009W, strain mrt4, active compounds read low 0.0991 | S. cerevisiae deletion strains, locus YKL068W, active compounds read low 0.0685 | S. cerevisiae deletion strains, locus YKL085W, strain MDH1 (second series), active compounds read low 0.0665 | S. cerevisiae deletion strains, locus YKL085W, strain MDH1, active compounds read low 0.0665 | S. cerevisiae deletion strains, locus YKL160W, strain elf1, active compounds read low 0.0826 | S. cerevisiae deletion strains, locus YKL190W, strain CNB1, active compounds read low 0.046 | S. cerevisiae deletion strains, locus YKR001C, strain vps1, active compounds read low 0.0634 | S. cerevisiae deletion strains, locus YKR026C, strain gcn3, active compounds read low 0.0698 | S. cerevisiae deletion strains, locus YKR091W, strain srl3, active compounds read low 0.0616 | S. cerevisiae deletion strains, locus YLL001W, strain dnm1, active compounds read low 0.0638 | S. cerevisiae deletion strains, locus YLL026W, active compounds read low 0.0593 | S. cerevisiae deletion strains, locus YLL041C, strain sdh2, active compounds read low 0.0595 | S. cerevisiae deletion strains, locus YLR027C, strain aat2, active compounds read low 0.0575 | S. cerevisiae deletion strains, locus YLR039C, strain RIC1, active compounds read low 0.0754 | S. cerevisiae deletion strains, locus YLR058C, strain SHM2, active compounds read low 0.0389 | S. cerevisiae deletion strains, locus YLR102C, strain apc9, active compounds read low 0.0667 | S. cerevisiae deletion strains, locus YLR113W, strain HOG1, active compounds read low 0.128 | S. cerevisiae deletion strains, locus YLR221C, strain rsa3, active compounds read low 0.0643 | S. cerevisiae deletion strains, locus YLR258W, strain gsy2, active compounds read low 0.0636 | S. cerevisiae deletion strains, locus YLR262C, strain YPT6 (second series), active compounds read low 0.0835 | S. cerevisiae deletion strains, locus YLR262C, strain YPT6, active compounds read low 0.0925 | S. cerevisiae deletion strains, locus YLR268W, strain sec22, active compounds read low 0.0664 | S. cerevisiae deletion strains, locus YLR320W, strain mms22, active compounds read low 0.087 | S. cerevisiae deletion strains, locus YLR330W, strain CHS5, active compounds read low 0.0522 | S. cerevisiae deletion strains, locus YLR342W, strain FKS1 (second series), active compounds read low 0.0607 | S. cerevisiae deletion strains, locus YLR342W, strain FKS1, active compounds read low 0.0655 | S. cerevisiae deletion strains, locus YLR357W, strain rsc2, active compounds read low 0.124 | S. cerevisiae deletion strains, locus YLR370C, strain arc18, active compounds read low 0.064 | S. cerevisiae deletion strains, locus YLR371W, strain rom2, active compounds read low 0.0643 | S. cerevisiae deletion strains, locus YLR384C, strain iki3, active compounds read low 0.0632 | S. cerevisiae deletion strains, locus YLR418C, strain cdc73, active compounds read low 0.104 | S. cerevisiae deletion strains, locus YML016C, strain PPZ1, active compounds read low 0.0516 | S. cerevisiae deletion strains, locus YML032C, strain rad52, active compounds read low 0.0665 | S. cerevisiae deletion strains, locus YML120C, strain ndi1, active compounds read low 0.0587 | S. cerevisiae deletion strains, locus YML124C, strain tub3, active compounds read low 0.058 | S. cerevisiae deletion strains, locus YMR058W, strain fet3, active compounds read low 0.0613 | S. cerevisiae deletion strains, locus YMR078C, strain ctf18, active compounds read low 0.0692 | S. cerevisiae deletion strains, locus YMR125W, strain sto1, active compounds read low 0.0759 | S. cerevisiae deletion strains, locus YMR129W, active compounds read low 0.0593 | S. cerevisiae deletion strains, locus YMR205C, strain PFK2, active compounds read low 0.0878 | S. cerevisiae deletion strains, locus YMR223W, strain ubp8, active compounds read low 0.0663 | S. cerevisiae deletion strains, locus YMR231W, strain pep5, active compounds read low 0.171 | S. cerevisiae deletion strains, locus YMR263W, strain SAP30, active compounds read low 0.062 | S. cerevisiae deletion strains, locus YMR307W, strain GAS1, active compounds read low 0.107 | S. cerevisiae deletion strains, locus YNL067W, strain RPL9B, active compounds read low 0.0502 | S. cerevisiae deletion strains, locus YNL071W, strain lat1, active compounds read low 0.0615 | S. cerevisiae deletion strains, locus YNL128W, strain TEP1, active compounds read low 0.0612 | S. cerevisiae deletion strains, locus YNL153C, strain GIM3, active compounds read low 0.0486 | S. cerevisiae deletion strains, locus YNL183C, strain NPR1, active compounds read low 0.00703 | S. cerevisiae deletion strains, locus YNL209W, strain ssb2, active compounds read low 0.0642 | S. cerevisiae deletion strains, locus YNL233W, strain BNI4, active compounds read low 0.0542 | S. cerevisiae deletion strains, locus YNL248C, strain rpa49, active compounds read low 0.0801 | S. cerevisiae deletion strains, locus YNL250W, strain rad50, active compounds read low 0.0712 | S. cerevisiae deletion strains, locus YNL271C, strain bni1, active compounds read low 0.0673 | S. cerevisiae deletion strains, locus YNL298W, strain CLA4, active compounds read low 0.0653 | S. cerevisiae deletion strains, locus YNL307C, strain MCK1, active compounds read low 0.0672 | S. cerevisiae deletion strains, locus YNL322C, strain KRE1 (second series), active compounds read low 0.0752 | S. cerevisiae deletion strains, locus YNL322C, strain KRE1, active compounds read low 0.0472 | S. cerevisiae deletion strains, locus YNR049C, strain mso1, active compounds read low 0.0611 | S. cerevisiae deletion strains, locus YNR052C, strain pop2, active compounds read low 0.0593 | S. cerevisiae deletion strains, locus YOL006C, strain TOP1, active compounds read low 0.0836 | S. cerevisiae deletion strains, locus YOL012C, strain htz1 0.185 | S. cerevisiae deletion strains, locus YOL147C, strain pex11, active compounds read low 0.059 | S. cerevisiae deletion strains, locus YOR001W, strain rrp6, active compounds read low 0.0687 | S. cerevisiae deletion strains, locus YOR061W, strain CKA2, active compounds read low 0.0316 | S. cerevisiae deletion strains, locus YOR069W, strain VPS5, active compounds read low 0.052 | S. cerevisiae deletion strains, locus YOR070C, strain gyp1, active compounds read low 0.061 | S. cerevisiae deletion strains, locus YOR080W, strain dia2, active compounds read low 0.0651 | S. cerevisiae deletion strains, locus YOR083W, strain WHI5, active compounds read low 0.0643 | S. cerevisiae deletion strains, locus YOR106W, strain vam3, active compounds read low 0.0643 | S. cerevisiae deletion strains, locus YOR136W, strain idh2, active compounds read low 0.0723 | S. cerevisiae deletion strains, locus YOR144C, strain elg1, active compounds read low 0.0556 | S. cerevisiae deletion strains, locus YOR184W, strain ser1, active compounds read low 0.0771 | S. cerevisiae deletion strains, locus YOR231W, strain MKK1, active compounds read low 0.112 | S. cerevisiae deletion strains, locus YOR265W, strain rbl2, active compounds read low 0.0604 | S. cerevisiae deletion strains, locus YOR270C, strain vph1, active compounds read low 0.0973 | S. cerevisiae deletion strains, locus YOR290C, strain snf2, active compounds read low 0.0739 | S. cerevisiae deletion strains, locus YOR316C, strain cot1, active compounds read low 0.0648 | S. cerevisiae deletion strains, locus YPL051W, strain arl3, active compounds read low 0.0665 | S. cerevisiae deletion strains, locus YPL055C, strain LGE1, active compounds read low 0.0731 | S. cerevisiae deletion strains, locus YPL078C, strain atp4, active compounds read low 0.0694 | S. cerevisiae deletion strains, locus YPL106C, strain sse1, active compounds read low 0.128 | S. cerevisiae deletion strains, locus YPL240C, strain hsp82, active compounds read low 0.0639 | S. cerevisiae deletion strains, locus YPL241C, strain CIN2, active compounds read low 0.0503 | S. cerevisiae deletion strains, locus YPL256C, strain CLN2, active compounds read low 0.129 | S. cerevisiae deletion strains, locus YPR119W, strain clb2, active compounds read low 0.0606 | S. cerevisiae deletion strains, locus YPR141C, strain kar3, active compounds read low 0.0743 | S. cerevisiae deletion strains, locus YPR163C, strain tif3, active compounds read low 0.079 | S. cerevisiae deletion strains, locus YPR167C, strain met16, active compounds read low 0.0606 | S. cerevisiae deletion strains, strain wtn01, active compounds read low 0.0603 | S. cerevisiae strains, strain wild type, active compounds read low 0.0493
